# Compounds with a hit are over-represented: about 1.2% of the library has one in this group of screens.
# DNA Pol III inh: DNA polymerase III holoenzyme inhibition; reconstituted DNA polymerase III holoenzyme replication, biochemical; Potency, µM (series often up to 57.1 µM), without a hit: at the top dose activity change, negative = inhibition; 71,000 tested, 0.25% active; also: potency is read from the fitted curve at half-maximal effect; % is scaled to controls: 0 for no effect and ±100 for the full control effect
#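 Reconstituted *E. coli* holoenzyme (0.35 nM Pol III, 1 nM beta, 154 nM SSB, 2 nM primase) was preincubated with compound for 15 min at RT. Synthesis on 1.4 nM ssM13Gori ran 35 min, then was stopped with PicoGreen/EDTA and read as dsDNA fluorescence.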
# YjeE inh: inhibitors of E. coli YjeE (TsaE) | P0AF67 | purified YjeE enzyme, qHTS inhibition assay | Potency, µM | 71,000 tested, 0.05% active | AID 605
#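 Purified YjeE (10 uM) with BODIPY Texas Red-labeled ADP probe (2 uM); compounds pin-transferred, 15 min at room temperature. Binding inhibition read as decreased fluorescence polarization; ADP titration as control.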
# BRCT inh red: BRCT-phosphoprotein interaction inhibition (red fluorophore); P38398; BRCT-phosphopeptide binding, red fluorescence polarization; Potency, µM (titrated, usually from 76.9 µM), inactives show top-dose activity change, negative = inhibition, actives largely listed as inhibitors; 75,000 tested, 0.03% active; also: % is scaled to controls: 0 for no effect and ±100 for the full control effect
#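 Fluorescence polarization: 100 nM His-tagged BRCA1 BRCT with 100 nM TAMRA-labelled phospho-BACH1 decapeptide, phosphate buffer pH 7.3 with 150 mM NaCl, DTT, 0.01% Tween 20; 12 min RT. Binding inhibition seen as FP decrease.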
# ERK AVP inh: vasopressin-driven ERK pathway inhibition. Potency, µM (top dose mostly 57.5 µM), without a hit: top-dose activity, negative = inhibition, actives largely listed as inhibitors. HEK293-V1b, vasopressin-stimulated pERK AlphaScreen. 72,000 tested, 0.99% active; also: potency is read from the fitted curve at half-maximal effect; % is scaled to controls: 0 for no effect and ±100 for the full control effect; nearly all actives have a fitted effect of over 55% in size
#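 Overnight-seeded V1b-HEK293 cells in 1% FBS got compound, then vasopressin (25 nM final, 5 min, 37C), then lysis buffer. AlphaScreen detection of phospho-ERK; activity normalized to basal and full-stimulation controls.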
# BRCT PPI green: blocks human BRCA1 BRCT binding to phosphopeptide, green readout; AID 875; 75,000 tested, 0.05% active; BRCA1 BRCT-phosphopeptide binding, green fluorescence polarization; Potency, µM (doses to about 76.9 µM), for the others: at the top dose activity change, negative = inhibition, hits mostly inhibitors; P38398;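 also: potency is read from the fitted curve at half-maximal effect; plate controls were peptide without protein for full effect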
#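 Fluorescence polarization: His-tagged BRCT (~35 kDa BRCA1 C-terminus, 250 nM) bound to 100 nM fluorescein-labeled phosphorylated 10-aa BACH1 peptide, pH 7.3 phosphate buffer with DTT and Tween 20. Compounds incubated 12 min at room temperature; inhibition read as lowered polarization.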
# Starred values were filed as active, the others as inactive; i = inactive; ? = inconclusive; · = no result shown; ! = not active in a repeat; [ ] = remark or other dose. Calls follow the shape of the dose curve; as a rule, active = well fitted curve in the direction sought with a large enough effect; inconclusive = small, poorly fitted or top-dose-only effect, or another doubt; inactive = no such curve, though single readings can be large; an effect the other way counts as inactive or inconclusive.
SMILES,DNA Pol III inh,YjeE inh,BRCT inh red,ERK AVP inh,BRCT PPI green
CSc1ccc(NC(=O)[C@H]2CCCC[C@@H]2C(=O)O)cc1,-8%[11.4 µM],i,-2%[15.4 µM],-1%[11.5 µM],-2%[15.4 µM]
CCCOCC(C)O (configuration not stated),0%,i,0%,8%,0%
CCOC(=O)c1ccc(NC(=O)CCc2nc(-c3ccccc3)no2)cc1,-1%,i,-1%,16µM*,-3%
O=C(NCCc1ccccc1)c1cnn2c(C(F)F)cc(C3CC3)nc12,-3%,i,-3%,-7%,5%
O=C(NCCO)c1ccc(Cl)cc1,-1%[11.4 µM],i,0%[15.4 µM],-19%[11.5 µM],-1%[15.4 µM]
CCC(=O)Nc1nc2ccc(NC(C)=O)cc2s1,-8%,i,0%,-5%,-3%
CC(=O)N[C@@H](CC(=O)O)C(=O)N[C@@H](CCC(=O)O)C(=O)O,20µM*!,i,1%,17%,-2%
Cc1ccc(C(=O)C2CCN(CC(=O)Nc3ccc(N(C)C)cc3)CC2)cc1,-3%,i,0%,16µM*,2%
Nc1nnc(-c2ccco2)s1,3%,i,0%,-10%,-2%
COc1ccc(C2CC(=O)c3cnc(NC(=O)c4ccccc4OC)nc3C2)c(OC)c1 (configuration not stated),-5%,i,1%,10µM*,5%
C[n+]1cc2c3c(ccc2c2ccc4cc5c(cc4c21)OCO5)OCO3,32µM*!,i,0%,25µM*!,-1%[3.08 µM]
O=C(NCCc1ccc(Cl)cc1)C1CCN(C(=O)c2sccc2-n2cccc2)CC1,-4%,i,-2%,16µM*,-1%
O=[N+]([O-])c1cccc2c[nH]nc12,16µM*,i,-18%,-9%,-8%
O=C(O)CCCC(=O)Nc1nc(-c2ccccc2)cs1,-7%,i,0%,-3%,-2%
O=S(=O)(O)[C@@H](CO)c1ccccc1 (tested in a mixture with another compound),-10%[11.4 µM],i,1%[15.4 µM],4%[11.5 µM],-3%[15.4 µM]
[O-][N+](CCO)(CCO)c1ncnc2nc[nH]c12,-2%[11.4 µM],i,0%[15.4 µM],6%[11.5 µM],-1%[15.4 µM]
CN1CCc2c(cc(O)c(O)c2Cl)[C@H](c2cccc(Cl)c2)C1,-3%,i,-3%,7%,-2%
COc1ccccc1N1CCN(C(=O)CCc2ccc(S(=O)(=O)NCC(C)C)cc2)CC1,-1%,i,0%,25µM*,-1%
O=C(c1cccc(F)c1)N1CCC2(CC1)CN(c1cccc(-c3ccccc3)c1)C2,1%,i,-1%,?,-2%
C[C@]12CC[C@H]3c4ccc(O)cc4CC[C@@H]3[C@H]1C/C(=N/O)[C@H]2O,-1%[11.4 µM],i,-2%[15.4 µM],3%[11.5 µM],0%[15.4 µM]
Cc1cccc(CNc2ncnc3ccc(-c4cccnc4)cc23)c1,5%,i,5%,2µM*,6%
Oc1ccc(Nc2nc(N3CCCC3)c3ccccc3n2)cc1,32µM*,i,-4%,32µM*,-2%
Cc1cccc([N+](=O)[O-])c1C,-2%,i,-1%,10%,-1%
C[C@H](O)[C@H](O)[C@@H](O)c1cnc2nc(N)[nH]c(=O)c2n1,-2%,i,·,·,·
S=C(S)NCCCn1ccnc1,-3%[11.4 µM],i,-1%[15.4 µM],-9%[11.5 µM],-1%[15.4 µM]
Nc1nc(Nc2ccccc2)nc2ccccc12,-8%,i,-4%,13µM*,1%
CC#C[C@]1(O)CC[C@H]2[C@@H]3CCC4=CC(=O)CCC4=C3[C@H](c3ccc(N(C)C)cc3)C[C@@]21C,-4%,i,-2%,13µM*,-2%
Cc1ccc(Nc2nc(N3CCOCC3)c3ccccc3n2)cc1,-3%,i,2%,?,0%
C#CCCCC(=O)Nc1ccccc1,-8%,i,1%,12%,-2%
N/C(=N\O)c1cn([C@@H]2O[C@@H](CO)[C@H](O)[C@@H]2O)c2ncnc(NO)c12,-16%[11.4 µM],i,1%[15.4 µM],5%[11.5 µM],1%[15.4 µM]

# Bioassay records from PubChem BioAssay.
